Shiga inhibitor: blocks Shiga toxin action in Vero cells; 290,000 compounds, 9.2% hits; Vero cells, Shiga toxin protein synthesis inhibition reporter; inhibition, % at 38.7 µM; in the data active = inhibition mostly above about 28%, no sharp cut-off; inactive = mostly below about 43%; also: 0% is about no effect
Marburg entry inh: Marburg virus entry inhibition; Marburg virus pseudotyped entry inhibition, cell reporter; Potency, µM (titrated, usually from 37.8 µM), for the others: at the highest dose activity change, negative = inhibition, hits mostly inhibitors; 300,000 compounds, 1.8% hits; calls by dose curve; tested in HEK293 cells; also: potency is read from the fitted curve at half-maximal effect; % is scaled to controls: 0 for no effect and ±100 for the full control effect
AMA1 RON2 block: inhibitors of Plasmodium falciparum AMA1-RON2 interaction; AlphaScreen AMA1-biotinylated RON2 peptide binding; Potency, µM (highest dose often 58.2 µM), without a hit: at the highest dose activity change, negative = inhibition, actives largely listed as inhibitors; 360,000 compounds, 0.2% hits; active = well fitted inhibition curve with a large enough effect; inconclusive = small, poorly fitted or top-dose-only effect; inactive = no such curve, though single readings can be large or run the other way;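 also: potency is read from the fitted curve at half-maximal effect; 0% = vehicle wells and -100% = peptide control; nearly all actives have a fitted effect of over 45% in size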
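AMA1 (3D7) with his tag at 25 nM final met compounds first, then biotinylated RON2 peptide at 25 nM; detection used donor plus acceptor beads, 10 µg/mL apiece, read by AlphaScreen after 30 min at room temperature.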
LASV entry inh: inhibitors of Lassa virus binding or cell entry; AID 540256; Lassa virus pseudotype entry inhibition, cell reporter; 300,000 compounds, 1.2% hits; Potency, µM (titrated, usually from 37.9 µM), for inactives: at the top dose activity change, negative = inhibition, actives largely listed as inhibitors; calls by dose curve; tested in HEK293 cells; also: potency is read from the fitted curve at half-maximal effect; % is scaled to controls: 0 for no effect and ±100 for the full control effect; nearly all actives have a fitted effect of over 50% in size
CHX counter: counter-screen for Shiga toxin inhibitors: cycloheximide protein synthesis inhibition; cell reporter, cycloheximide protein synthesis inhibition counterscreen; max response, %; 300,000 compounds, 12% hits; in the data active = max response mostly above about 13%, no sharp cut-off; inactive = mostly below about 14%; also: read at 38.3 µM for the half of the compounds with a filed dose; 0% is about no effect
* marks the source's active call; other numbers are inactive results; ? = inconclusive; / = no result given; [ ] = remark or other dose. This excerpt belongs to a sample that is enriched for hits.

SMILES | Shiga inhibitor | Marburg entry inh | AMA1 RON2 block | LASV entry inh | CHX counter
Cn1c(=O)c2cn3c(c2n(C)c1=O)C(c1ccccc1)CC(c1ccccc1)=N3 (stereo not given) | 105* | ? | 6% | 26% | 38*
CCCC(O)(c1ccc(Cl)cc1)C(CN1CCOCC1)c1ccc(Cl)cc1 (stereo not given) | -8 | 7.9µM* | -1% | -16%[46.1 µM] | -8
Cc1sc(NC(=O)Nc2ccccc2)c(C(N)=O)c1C | 72* | -29%[46.1 µM] | -5% | -15%[46.1 µM] | 43*
COc1ccc(/C=C/c2nc3ccccc3n2Cc2ccccc2OC)cc1 | 106* | ? | 20% | ? | 69*
CCCCc1nc2cc(C(=O)N3CCCCC3CC(=O)OCC)ccc2o1 (stereo not given) | 37 | 10% | 7% | 6% | 31*
COc1ccc(CCN2CCC[C@H](CN3CCc4cc(OC)c(OC)cc4CC3=O)C2)cc1OC | -7 | / | / | / | -4
CCc1ccc(C(=O)COC(=O)c2n[nH]c3ccccc23)cc1 | 87* | -24% | 1% | ? | 48*
CCc1nnc(NC(=O)c2cccnc2)s1 | -11 | 0% | -2% | -1% | -4
Cc1cccc(NC(=O)CSc2nnc(-c3ccncc3)n2CC2CCCO2)c1 (stereo not given) | -15 | ? | -13% | / | -3
COc1ccc(N2C(=O)[C@@H]3[C@H](C2=O)[C@H]2c4ccccc4C=CN2[C@@H]3C(=O)Nc2ccccc2)cc1 | -7 | -11% | 18% | 15% | 9
Cc1nc2c(oc3ccccc32)c(=O)o1 | 144* | 7% | 10% | ? | 88*
Cc1cc(C)nc(Nc2ccc(F)cc2)n1 | 64 | 14% | -3% | ? | 10
CCC(C)(C)n1nnnc1CN1CCN(C(c2ccccc2)c2ccccc2)CC1 | 10 | -30% | -24% | 13µM* | -2
CC1(C)CCc2cc(-c3ccnc(=S)[nH]3)ccc2O1 | 53* | ? | 69% | ? | 42*
CCCCc1nc2cc(C(=O)NCc3ccccn3)ccc2o1 | 47 | / | 91% | / | 10*
O=C(Nc1cnc2ccccc2c1)c1cccc(-n2cnnn2)c1 | 164* | 12% | -7% | ? | 88*
COC(=O)/C=c1\s/c(=C(/C#N)C(=O)N2CCOCC2)n(-c2ccccc2)c1=O | / | -9% | / | / | /
COc1cc(-c2noc(C)c2C(=O)NCCc2ccccc2)cc(OC)c1OC | / | / | 14% | / | /
Cc1csc(NC(=O)c2ccc3c(c2)OCO3)n1 | 71* | ? | -4% | 7.1µM* | 31*
CCCCNCC(=O)Nc1ccc(NC(=O)CNCCCC)cc1 | -18 | 10µM* | 85% | -17% | -3
C[C@@H]1CN([C@@H](C)CO)C(=O)CCCn2cc(nn2)CO[C@H]1CN(C)C(=O)c1cc(-c2ccccc2)on1 | / | / | 19% | / | /
COc1cc(C(=O)Nc2ccc(N3CCOCC3)cc2)ccc1OCc1c(C)noc1C | 20 | 18% | 15% | -16% | -1
Nc1ccc(-c2nc3ncccc3o2)c(Cl)c1 | 60* | -25%[46.1 µM] | 6% | ? | 31*
COCCNC(=O)/C(C#N)=C/c1cc(C)n(C2CCCCC2)c1C | 69* | ? | -14% | ? | 28*
O=C(c1cccc(C(=O)N2CCN(Cc3ccccc3)CC2)c1)N1CCN(Cc2ccccc2)CC1 | 1 | -27% | 2% | ? | -2
SMILES | Shiga inhibitor | Marburg entry inh | AMA1 RON2 block | LASV entry inh | CHX counter
Cc1cc(C)cc(C(=O)Nc2ccc(-c3nc4ncccc4o3)cc2)c1 | / | -5%[46.1 µM] | / | -10%[46.1 µM] | /
CCn1c(/C=C/c2ccc(O)cc2)nc2ccccc2c1=O | 9 | ? | -18% | ? | 10
CC1(C)Cc2c(c(N3CCOCC3)nc3sc4c(NCc5ccccc5)nnnc4c23)CS1 | -17 | -11% | -2% | ? | -4
C=CCn1c(-c2ccccc2)c[nH]c1=S | 78* | 3% | 28% | 21% | 50*
Brc1ccccc1-c1nnc(SCc2nc3ccccc3s2)o1 | 101* | ? | 9% | ? | 53*
O=C(COc1cccc2cccnc12)Nc1ccccc1 | 56 | ? | -1% | 1% | 34*
O=C(CCNS(=O)(=O)c1ccccc1)OCc1nnc(-c2ccccc2)o1 | / | 20% | -17% | 8% | /
Cc1ccc(C(=O)Nc2ccc3c(c2)OCO3)o1 | 68* | -12% | 1% | -9% | 31*
C=CCN1CCN(C(=O)c2ccc(-c3ccccc3)cc2)CC1 | -6 | / | 5% | / | -3
CCOc1ccc(NC(=O)c2ccccn2)cc1 | -15 | 0.32µM* | 11% | 0.28µM* | 7
Cc1ccc(/C=N/NC(=S)NCCc2ccccc2)s1 | 12 | / | 81% | / | 17
NC(=O)c1cccc(-c2coc3c(C(=O)NCc4ccccc4)cccc23)c1 | / | / | -5% | / | /
O=C1CC(=Nc2ccccc2)NN1c1ccccc1 | -2 | -33% | -11% | 13% | 14*
Cc1ccc(C)c(NC(=O)CC2Oc3ccccc3NC2=O)c1 (stereo not given) | -3 | / | 5% | / | -1
COc1ccc(C(=O)Nc2cc3c(cc2C(=O)c2ccccc2Cl)OCCO3)cc1 | / | -1%[46.1 µM] | / | 13%[46.1 µM] | /
CCOc1ccc(Nc2oc(-c3ccco3)nc2C#N)cc1 | 34 | 7% | -3% | 8% | 33*
Cc1[nH]c2c(ccc3ccccc32)c1C1C(CCN)C1(C)C (stereo not given) | -15 | 26µM* | 1% | ? | -2
CCOC(=O)c1c(NC(=O)c2cc(=O)c3ccc(C)cc3o2)sc(C)c1C | / | 28%[46.1 µM] | / | 9%[46.1 µM] | /
COc1cc(NC(=O)c2nn(C)c3c2COc2ccccc2-3)cc(OC)c1OC | / | 7%[46.1 µM] | / | 1%[46.1 µM] | /
Cc1oc2ccc(O)c(CN3CCCC(C)C3)c2c1C(=O)Nc1ccccc1 (stereo not given) | / | ? | / | -29%[46.1 µM] | /
Cc1nc(N)sc1-c1csc(Nc2cc(N(C)C)ccc2Cl)n1 | / | / | 56% | / | /
O=c1c2ccccc2nc2ccccn12 | 70* | ? | 13% | 26% | 42*
CC(C)CN(CCNC(=O)c1cc(-c2ccc(Cl)s2)nc2ccccc12)CC(C)C | / | 3%[46.1 µM] | / | 16%[46.1 µM] | /
Cc1ccc(O)c(NC(=S)NC(=O)CC(C)C)c1 | 61* | 3% | -9%[2.32 µM] | ? | 59*
C=CCNc1nc(-c2sc(NC(=O)CC)nc2C)cs1 | 96* | ? | -7% | ? | 36*
CC(C)N=c1scc(-c2ccco2)n1/N=C/c1ccc(O)c(O)c1 | 56 | / | -27% | / | 43*
COc1ccc2[nH]cc(C=O)c2c1 | 18 | ? | 3% | 1% | 2
O=C(NCCCc1ccccc1)c1ccc(-n2cncn2)c([N+](=O)[O-])c1 | / | 7% | -5% | -4%[46.1 µM] | /
CCOc1ccc(NC(=O)/C=C\C(=O)N(c2ccc(C(C)C)cc2)C(C(=O)NCc2ccco2)c2ccc(F)cc2)cc1 (stereo not given) | / | / | / | -25%[46.1 µM] | /
O=C(Nc1ccc(Cl)cc1)Nc1nc(-c2sccc2Br)cs1 | 12 | ? | -16% | ? | -4

Screening results from PubChem BioAssay.
